Measured values taken from PubChem BioAssay.

Test: plasmodial surface anion channel blockers, osmotic lysis – cell-based, P. falciparum Indochina, OD700, 18 h, primary screen (AID 1157)
Settings: P. falciparum Indochina infected erythrocytes, osmotic lysis OD700, 18 h; higher = more signal, called active from +8 up or from −8 down

z-score, inactive:
COCCCNC(=O)[C@@]1(Sc2ccc(C)cc2)CC(=O)N(Cc2ccccc2)[C@@H]1c1ccc(CO)cc1I 0.377, COC(=O)[C@H](C)NC(=O)CCC1CC(OC(=O)NCCc2ccc(F)cc2)CC2(CCCC(COC(=O)NCC(c3ccccc3)c3ccccc3)O2)O1 (stereo partly specified) 0.492, COc1ccccc1CN1C(=O)c2ccccc2[C@@H](C(=O)NCC(F)(F)F)[C@@H]1c1ccc(CO)cc1 0.547, Cc1cc2c(c(=O)o1)[C@H](O)[C@H]1O[C@H]1C2=O 0.0033, CCN(CC)c1ccc(N2CC=CC34O[C@@H]5/C=C\CCC(C)OC(=O)C5[C@H]3C(=O)N(CCCO)[C@@H]4C2=O)cc1 (stereo partly specified) -0.18, O=C1O[C@@H](c2ccccc2)[C@@H](c2ccccc2)N2[C@@H](c3ccccc3OCCO)[C@]3(C(=O)Nc4ccc(C#CCCO)cc43)[C@@H](C(=O)O)[C@H]12 -2.06, COc1ccc([Si](C)(C)[C@@H]2[C@@H](CC(=O)N3CCC[C@H]3CO)O[C@]3(C(=O)N(Cc4cccc(N5CCC5=O)c4)c4ccccc43)[C@H]2C)cc1 0.496, CC(C)(C)N1CC=CC23O[C@@H]4C=CCCOC(=O)C4[C@H]2C(=O)N(CCCCCO)[C@@H]3C1=O (stereo partly specified) 0.159, COc1cccc([C@@H]2Oc3ccc(Br)cc3C(=O)[C@H]2O)c1 0.592, CO[C@H]1COC(=O)[C@@H]2CCCN2C(=O)CC=C[C@@H](C)[C@H](OC)COC(=O)CC=C[C@@H]1C -1.7, CC(CCN1CCc2nc(-c3ccccc3)c(-c3ccccc3)cc2C1)=NO[C@H](C)c1cn([C@@H]2COC[C@H]2O)nn1 0.391, COC(=O)[C@H]1COC(c2ccc(OCCCO)cc2)=N1 0.642, O=C1[C@H]2[C@H]3[C@H](O)[C@H](O)CC(=NOC[C@@H](O)COCc4ccco4)[C@H]3CC[C@H]2C(=O)N1Cc1ccc2c(c1)OCO2 0.229, CC[C@@H](c1ccccc1)n1c(=O)n2n(c1=O)[C@H]1[C@H](O)[C@@H]3O[C@@H]3C(=NOCC=C(C)CCC=C(C)C)[C@H]1CC2 0.355, C[C@@H](c1ccccc1)N1C(=O)[C@H]2[C@H]3[C@H](O)[C@H](O)CC(=NOC[C@@H](O)COCc4ccco4)[C@@H]3CC[C@H]2C1=O -0.138, CO[C@H]1O[C@H](CO)[C@@H](OC(=O)Nc2ccc3c(c2)OCO3)[C@H](OC(=O)Nc2ccccc2-c2ccccc2)[C@@H]1OC(=O)Nc1ccccc1-c1ccccc1 1.14, NCCCCCNC(=O)[C@@H]1C[C@@H]2C(=O)N3CCC[C@H]3C(=O)N2[C@@H]1c1cccc(OCCO)c1 0.0814, C[C@@H]1C=CCC(=O)OC[C@H](C)C(=O)N2CCC[C@H]2C(=O)OC1 0.097, CCCC=C(CCC)[C@@H](NC(=O)c1ccc(-c2ccccc2)cc1)c1ccc(C(=O)OC)cc1 0.987, CCOC(=O)[C@H](Cc1ccccc1)NC(=O)CCC1CC(OC(=O)NCc2ccc3c(c2)OCO3)CC2(CCCC(COC(=O)NCC3CCCCC3)O2)O1 (stereo partly specified) 0.297, COc1ccc(COC(=O)NN=C2C[C@@H](O)[C@@H](O)[C@@H]3[C@@H]4C(=O)N(c5ccc(F)cc5F)C(=O)[C@@H]4CC[C@@H]23)cc1 0.302, CC(C)[C@@H](OCc1ccccc1)[C@H](C)C=NO[C@H](C)c1cn([C@H](CO)Cc2ccccc2)nn1 -2.28, COC(=O)[C@H](C)NC(=O)CCC1CC(OC(=O)NCc2cccc3ccccc23)CC2(CCCC(COC(=O)NCCc3ccc(Cl)cc3)O2)O1 (stereo partly specified) -0.193, COc1ccc(-c2nc3c(c4c2C[C@H](C)OC4)CN(CCC(C)C)CC3)cc1 0.123, O=C(NN=C1C[C@@H](O)[C@@H](O)[C@@H]2[C@@H]3C(=O)N(c4cccc(Oc5ccccc5)c4)C(=O)[C@@H]3CC[C@H]12)OCc1ccccc1 0.527, CCOC(=O)CCN1C(=O)[C@H]2[C@H]3[C@H](O)[C@H](O)CC(=NNC(=O)OCc4ccc(OC)cc4)[C@@H]3CC[C@H]2C1=O 0.353, CCN1C(=O)[C@H]2[C@H]3[C@H](O)C=CC(=O)[C@@H]3CC[C@H]2C1=O -0.21, C=C(CCCC)C(=O)CC[C@@H](OC(C)=O)c1cccc(OCCO)c1 0.822, O=C1C[C@]2(c3ccc([N+](=O)[O-])cc3)C(=O)N(CCN3CCOCC3)c3cc(CO)ccc3[C@H]2N1CC12CC3CC(CC(C3)C1)C2 0.45, [N-]=[N+]=NCc1ccccc1[C@@H]1OC(c2ccc(OCCCO)cc2)=N[C@]1(Cc1ccccc1)C(=O)N1CCOCC1 1.01, CC(C)N1CC=CC23O[C@@H]4C=CCCOC(=O)C4[C@H]2C(=O)N(CCCCCCO)[C@@H]3C1=O (stereo partly specified) 0.647, CCCNC(=O)[C@@H]1c2ccccc2C(=O)N(Cc2ccccc2Cl)[C@H]1c1ccc(CO)cc1 -0.505, CCN1C(=O)[C@H]2[C@H]3[C@H](O)[C@H](O)CC(=NOCc4ccccc4)[C@H]3CC[C@H]2C1=O 0.0113, C[C@H](c1ccccc1)N1C(=O)[C@H]2[C@H]3[C@H](O)[C@H](O)CC(=O)[C@@H]3CC[C@H]2C1=O -0.12, COC(=O)C1=C(C)[C@@H](O)[C@@H](C)[C@H](c2c(OC)c(OC)c(C)c(OC)c2OC)O1 0.1, CC(=O)OC[C@H]1O[C@H](CC=NOC[C@@H](C)[C@H](OCc2ccccc2)C(C)C)C=C[C@@H]1OC(C)=O 0.343
